# Measured values published in PubChem BioAssay AID1159580 (chemical genetic matrix, 2015).
# Among all 5,500 compounds or so, about 2,000 (36%) were called active. Inconclusive results (about 18%) are left out. Some of the results follow. A number with no mark means an inactive call. No stated cut-off is given here; in the data, active means normalized growth mostly below about 0.91 (no sharp cut-off); inconclusive means no clear call, values can overlap the other calls; inactive means mostly above about 0.92.
# Assay: chemical genetic growth profiling, strain panel (AID 1159580);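 further: tested at 20 µM; growth read once vehicle control cultures reached saturation at 30 °C; 1 = growth at the plate median or of vehicle wells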
# Settings: S. cerevisiae deletion strains, growth OD
smiles,measurement,setting,value
CC(CCC(=O)O)[C@H]1CCC2C3CC[C@@H]4C[C@H](O)CC[C@]4(C)C3C=C[C@@]21C (some centres not stated),normalized growth,"locus YAL021C, strain ccr4, stronger effect = lower value",0.968
same,normalized growth,"locus YAL026C, strain drs2, stronger effect = lower value",0.907 (active)
same,normalized growth,"locus YAL030W, strain snc1, stronger effect = lower value",1.01
same,normalized growth,"locus YBL061C, strain skt5, stronger effect = lower value",1.01
same,normalized growth,"locus YBR009C, strain hhf1, stronger effect = lower value",0.964
same,normalized growth,"locus YBR023C, strain chs3, stronger effect = lower value",0.95
same,normalized growth,"locus YBR171W, strain sec66, stronger effect = lower value",0.976
same,normalized growth,"locus YBR231C, strain swc5, stronger effect = lower value",1.02
same,normalized growth,"locus YBR279W, strain paf1, stronger effect = lower value",0.972
same,normalized growth,"locus YCL011C, strain gbp2, stronger effect = lower value",0.994
same,normalized growth,"locus YCL016C, strain dcc1, stronger effect = lower value",0.962
same,normalized growth,"locus YCL061C, strain MRC1, stronger effect = lower value",0.989
same,normalized growth,"locus YCL069W, strain vba3, stronger effect = lower value",0.997
same,normalized growth,"locus YCR088W, strain abp1, stronger effect = lower value",1.02
same,normalized growth,"locus YDL005C, strain med2, stronger effect = lower value",0.992
same,normalized growth,"locus YDL040C, strain nat1, stronger effect = lower value",1.01
same,normalized growth,"locus YDR001C, strain nth1, stronger effect = lower value",1.01
same,normalized growth,"locus YDR069C, strain doa4, stronger effect = lower value",1
same,normalized growth,"locus YDR137W, strain rgp1, stronger effect = lower value",0.501 (active)
same,normalized growth,"locus YDR159W, strain sac3, stronger effect = lower value",0.948
same,normalized growth,"locus YDR195W, strain ref2",1.2 [resistant] (active)
same,normalized growth,"locus YDR297W, strain sur2, stronger effect = lower value",1
same,normalized growth,"locus YDR334W, strain swr1, stronger effect = lower value",0.991
same,normalized growth,"locus YDR335W, strain msn5, stronger effect = lower value",0.969
same,normalized growth,"locus YDR392W, strain spt3, stronger effect = lower value",0.485 (active)
same,normalized growth,"locus YEL003W, strain gim4, stronger effect = lower value",0.968
same,normalized growth,"locus YEL037C, strain rad23, stronger effect = lower value",0.995
same,normalized growth,"locus YEL061C, strain CIN8 (second series), stronger effect = lower value",1.01
same,normalized growth,"locus YER015W, strain faa2, stronger effect = lower value",1.01
same,normalized growth,"locus YER016W, strain bim1, stronger effect = lower value",0.999
same,normalized growth,"locus YER111C, strain swi4, stronger effect = lower value",1
same,normalized growth,"locus YER155C, strain BEM2 (second series), stronger effect = lower value",1.08
same,normalized growth,"locus YFR010W, strain ubp6, stronger effect = lower value",0.987
same,normalized growth,"locus YGL167C, strain pmr1, stronger effect = lower value",0.989
same,normalized growth,"locus YGL173C, strain kem1, stronger effect = lower value",0.812 (active)
same,normalized growth,"locus YGL227W, strain vid30, stronger effect = lower value",1.03
same,normalized growth,"locus YGL240W, strain doc1, stronger effect = lower value",0.982
same,normalized growth,"locus YGL253W, strain hxk2, stronger effect = lower value",0.955
same,normalized growth,"locus YHR013C, strain ard1, stronger effect = lower value",0.973
same,normalized growth,"locus YHR027C, strain rpn1, stronger effect = lower value",0.996
same,normalized growth,"locus YHR142W, strain chs7, stronger effect = lower value",0.839 (active)
same,normalized growth,"locus YJL092W, strain hpr5, stronger effect = lower value",0.986
same,normalized growth,"locus YJL095W, strain BCK1 (second series), stronger effect = lower value",1
same,normalized growth,"locus YJL115W, strain asf1, stronger effect = lower value",1.01
same,normalized growth,"locus YJL129C, strain trk1, stronger effect = lower value",0.879
same,normalized growth,"locus YJL154C, strain vps35, stronger effect = lower value",1.03
same,normalized growth,"locus YJL164C, strain tpk1, stronger effect = lower value",0.899 (active)
same,normalized growth,"locus YJL166W, strain qcr8, stronger effect = lower value",0.894 (active)
same,normalized growth,"locus YJL187C, strain SWE1, stronger effect = lower value",0.972
same,normalized growth,"locus YKL160W, strain elf1, stronger effect = lower value",0.881 (active)
same,normalized growth,"locus YKR026C, strain gcn3, stronger effect = lower value",1.03
same,normalized growth,"locus YKR091W, strain srl3, stronger effect = lower value",1.01
same,normalized growth,"locus YLL001W, strain dnm1, stronger effect = lower value",1
same,normalized growth,"locus YLL026W, stronger effect = lower value",1.01
same,normalized growth,"locus YLL041C, strain sdh2, stronger effect = lower value",1
same,normalized growth,"locus YLR027C, strain aat2, stronger effect = lower value",0.944
same,normalized growth,"locus YLR221C, strain rsa3, stronger effect = lower value",0.898 (active)
same,normalized growth,"locus YLR258W, strain gsy2, stronger effect = lower value",0.998
same,normalized growth,"locus YLR262C, strain YPT6 (second series), stronger effect = lower value",0.532 (active)
same,normalized growth,"locus YLR320W, strain mms22, stronger effect = lower value",0.742 (active)
same,normalized growth,"locus YLR342W, strain FKS1, stronger effect = lower value",0.968
same,normalized growth,"locus YLR357W, strain rsc2, stronger effect = lower value",1.13
same,normalized growth,"locus YLR370C, strain arc18, stronger effect = lower value",0.955
same,normalized growth,"locus YLR384C, strain iki3, stronger effect = lower value",1.03
same,normalized growth,"locus YML120C, strain ndi1, stronger effect = lower value",0.861 (active)
same,normalized growth,"locus YMR058W, strain fet3, stronger effect = lower value",0.869 (active)
same,normalized growth,"locus YMR125W, strain sto1, stronger effect = lower value",1.11 [resistant] (active)
same,normalized growth,"locus YMR129W, stronger effect = lower value",1.02
same,normalized growth,"locus YMR205C, strain PFK2, stronger effect = lower value",0.966
same,normalized growth,"locus YMR231W, strain pep5, stronger effect = lower value",0.963
same,normalized growth,"locus YNL071W, strain lat1, stronger effect = lower value",0.792 (active)
same,normalized growth,"locus YNL209W, strain ssb2, stronger effect = lower value",0.99
same,normalized growth,"locus YNL248C, strain rpa49, stronger effect = lower value",0.904
same,normalized growth,"locus YNL322C, strain KRE1 (second series), stronger effect = lower value",1.04
same,normalized growth,"locus YNR049C, strain mso1, stronger effect = lower value",1
same,normalized growth,"locus YOR001W, strain rrp6, stronger effect = lower value",0.86 (active)
same,normalized growth,"locus YOR070C, strain gyp1, stronger effect = lower value",0.9 (active)
same,normalized growth,"locus YOR080W, strain dia2, stronger effect = lower value",0.997
same,normalized growth,"locus YOR083W, strain WHI5, stronger effect = lower value",0.85 (active)
same,normalized growth,"locus YOR106W, strain vam3, stronger effect = lower value",0.842 (active)
same,normalized growth,"locus YOR265W, strain rbl2, stronger effect = lower value",1.01
same,normalized growth,"locus YOR270C, strain vph1, stronger effect = lower value",0.808
same,normalized growth,"locus YOR290C, strain snf2, stronger effect = lower value",0.83 (active)
same,normalized growth,"locus YPL051W, strain arl3, stronger effect = lower value",0.817 (active)
same,normalized growth,"locus YPL078C, strain atp4, stronger effect = lower value",0.834 (active)
same,normalized growth,"locus YPL106C, strain sse1, stronger effect = lower value",1.22 [resistant] (active)
same,normalized growth,"locus YPL240C, strain hsp82, stronger effect = lower value",0.997
